Our source for the AC50 and activity, negative = inhibition values is PubChem BioAssay AID1851 (National Center for Advancing Translational Sciences (NCATS), 2009).

Among all 16,000 compounds or so, about 2,600 (16%) were called active. Roughly 20% stayed inconclusive and do not appear here. Not all results are given here. Some compounds were tested as several samples or in several runs, with calls that do not always agree. Unmarked numbers belong to inactive results. Calls come from the whole dose curve; as a rule, active = well fitted curve in the direction sought with a large enough effect; inconclusive = small, poorly fitted or top-dose-only effect, or effect the other way; inactive = no such curve, though single readings can be large or run the other way.
% is set by controls: 0 for no effect and ±100 for the full control effect.

The target of this experiment is Cytochrome P450 2D6 (Homo sapiens) (UniProt P10635). Briefly: Cytochrome panel assay with activity outcomes. Conditions: recombinant CYP, pro-luciferin dealkylation, luminescence, p450-cyp2d6; series mostly up to 57.1 µM.
Cytochrome P450 2D6 (Homo sapiens), sequence (P10635 whole entry, looked up): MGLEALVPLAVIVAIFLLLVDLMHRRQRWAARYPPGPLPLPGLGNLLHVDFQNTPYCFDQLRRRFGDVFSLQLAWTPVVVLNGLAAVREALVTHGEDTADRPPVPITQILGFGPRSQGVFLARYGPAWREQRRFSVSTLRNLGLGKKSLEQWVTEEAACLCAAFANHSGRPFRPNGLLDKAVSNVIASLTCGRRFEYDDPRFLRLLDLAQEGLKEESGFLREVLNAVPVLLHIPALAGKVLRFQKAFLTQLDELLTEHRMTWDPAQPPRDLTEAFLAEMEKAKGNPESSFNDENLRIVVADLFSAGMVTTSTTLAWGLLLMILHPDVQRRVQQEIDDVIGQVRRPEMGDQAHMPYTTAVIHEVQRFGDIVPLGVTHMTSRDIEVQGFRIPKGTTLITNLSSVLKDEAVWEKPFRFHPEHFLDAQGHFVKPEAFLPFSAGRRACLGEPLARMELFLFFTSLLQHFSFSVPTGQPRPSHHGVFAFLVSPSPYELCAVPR
On to `CC1=C(C(=O)OCc2ccccc2)C(c2ccc(Cl)cc2)NC(=O)N1CCCCCC(=O)O` (stereo not given), for which the AC50 – broadly, the midpoint of the concentration-response curve, whichever way the signal moves – was “inactive”.

For `Cc1cc2c(nc1C)CCCN2C[C@H](O)CN1CCCc2nc(-c3ccc(Br)cc3)ccc21`, the AC50 is 3.16 µM (active) and the activity, negative = inhibition is -14.3% [at 11.4 µM].

With `NC(N)=N[C@@H]1C(O)[C@H](N=C(N)N)[C@@H](O)C(O)[C@H]1O` (stereo not given in full), the activity, negative = inhibition was 4.19% [at 11.4 µM].

Turning to `O=C(O)c1ccccc1C(=O)NNc1ccc(Cl)cc1`, the AC50 result was “inactive”.

On to `CCCNC(=O)OC[C@@H]1O[C@H](CCO/N=C(\C)CCC(=O)OC[C@@H]2O[C@H](c3ccccc3)C=C[C@@H]2Oc2ccc(OC)cc2)C=C[C@@H]1Oc1ccc(OC)cc1`, for which the activity, negative = inhibition was 5.63% [at 11.4 µM].

As for `CC(C)Cn1cnc2c(Sc3c([N+](=O)[O-])ncn3C)nc(N)nc21`, the activity, negative = inhibition is 8.92% [at 11.4 µM].

Regarding `Cn1c(=O)c(-c2cc(F)cc(F)c2)nc2cnc(Oc3ccccc3)nc21`, the AC50 result is “inactive”.

On to `NS(=O)(=O)c1cc2c(cc1C(F)(F)F)N[C@H](Cc1ccccc1)NS2(=O)=O`, for which the AC50 result was “inactive”.

For `Cc1ccc(SCc2cc(=O)[nH]c(/N=C(\N)Nc3ccc(C)c(C)c3)n2)cc1`, the AC50 result is “inactive”.

In the case of `C/C(CCN1CCc2nc(-c3ccccc3)c(-c3ccccc3)cc2C1)=N\O[C@@H](C)c1cc(-c2c(C)cc(C)cc2C)no1`, the activity, negative = inhibition was 8.64% [at 11.4 µM].

Turning to `NC(=O)NC(=O)Nc1ccccc1Cl`, the AC50 entry was “inactive”.

Regarding `O=C(O)c1nnsc1COCc1ccccc1`, the activity, negative = inhibition is 7.15% [at 11.4 µM].

Regarding `Cc1c(-c2c(C#N)c(N)nc3c2CCCCCC3)cnn1C`, the AC50 result was “inactive”.

`CN(C)c1ccc(/C=C2/C(=O)N(c3ccc([N+](=O)[O-])cc3)N=C2N2CCOCC2)cc1`: the AC50 entry was “inactive”.

With `O=C(O)C[C@H](Cc1ccccc1)C(=O)O`, the activity, negative = inhibition is 6.15% [at 11.4 µM].

For `O=C(O)[C@H](Cc1c[nH]c2ccccc12)N1C(=O)c2ccccc2C1=O`, the activity, negative = inhibition is -2.59% [at 11.4 µM].

With `Nc1ncnc2c1ncn2[C@@H]1CCCO1`, the AC50 entry was “inactive”.

As to `C[C@@]12C[C@H](O)[C@@H]3[C@H](CCC4=CC(=O)CC[C@]43C)[C@H]1CC[C@@H]2c1csc(N)n1`, the activity, negative = inhibition is -10.6% [at 11.4 µM].

For `C[C@H](C(=O)c1ccccc1)[C@@H](c1ccccc1)N1CCOCC1`, the activity, negative = inhibition was -5.64% [at 11.4 µM].

As to `Cc1ccccc1C(=O)NC(=S)NCC(=O)c1ccccc1`, the AC50 result was “inactive”.

For `CC1CC2=C(NC(=S)NC2c2ccc(F)cc2)/C(=C/c2ccc(F)cc2)C1` (stereo not given), the AC50 result was “inactive”.

Regarding `COc1ccc(CN[C@H](C)C(=O)O)cc1`, the activity, negative = inhibition was 6.89% [at 11.4 µM].

As for `O=C(Nc1ccc(-c2cc3ccccc3oc2=O)c(Cl)c1)c1cccnc1`, the AC50 result is “inactive”.

In the case of `O=C(Nc1cccc(-c2nc3ncccc3o2)c1)c1sc2ccccc2c1Cl`, the AC50 result is “inactive”.

Regarding `COc1c(Cl)cc(Cl)cc1CNCCNCCO`, the AC50 was 15.8 µM (active).

On to `Clc1ccccc1-c1ccc2ncnc(N3CCNCC3)c2c1`, for which the AC50 result was “inactive”.

Regarding `CC(=O)N1CCC2(CCCN(C(=O)Nc3cccc(F)c3)C2)CC1`, the AC50 result is “inactive”.

On to `O=C(O)[C@H]1CCCNC1`, for which the AC50 entry was “inactive”.

Turning to `CC(C)NC(=O)N1CCC2(CC1)CCN(C(=O)c1ccncc1)CC2`, the AC50 result was “inactive”.

On to `Cn1cccc1C(=O)N1CCC2(CC1)CCN(c1ccc(-c3ccccc3)cc1)CC2`, for which the AC50 result was “inactive”.

Regarding `O=C(N/N=C/c1ccc(O)cc1)c1ccc(COc2cc(Cl)ccc2Cl)o1`, the AC50 result is “inactive”.

Regarding `O=C(Nc1ccc(-n2nncc2-c2ccco2)cc1)c1ccc(F)cc1`, the half-maximal activity concentration (AC50) is 1.12 µM (active).

Turning to `COc1ccc2ccccc2c1/C=C\C(=O)c1ccccc1`, the activity, negative = inhibition was 7.33% [at 11.4 µM].

As to `CCOC(=O)N1CCN(Cc2nc3c(c(=O)[nH]c(=O)n3C)n2Cc2ccccc2C)CC1`, the AC50 is 12.6 µM (active).

For the compound `N[C@@H](Cc1cccc([N+](=O)[O-])c1)C(=O)O`, the activity, negative = inhibition was 1.07% [at 11.4 µM].

Regarding `C[C@@]12C(=O)OC(=O)[C@]1(C)[C@H]1CC[C@@H]2O1`, the activity, negative = inhibition was 8.05% [at 25.6 µM].

For `CCCn1c(=O)c2[nH]c(-c3ccccc3)nc2n(CCC)c1=O`, the AC50 entry is “inactive”.

Take `Cc1ncc([N+](=O)[O-])n1CC(=O)NCc1ccccc1`: the AC50 result was “inactive”.

In the case of `Cc1ccccc1NC1=NC(=S)N(c2ccccc2)C12CCOC(C)(C)C2` (stereo not given), the AC50 entry was “inactive”.

For `Cc1ccc2c(c1)N(CCC(=O)NCc1ccc3c(c1)OCO3)C(=O)CO2`, the AC50 was 14.1 µM (active).

Take `c1ccc(C2CCC(N3CCC(N4CCCCC4)CC3)CC2)cc1` (stereo not given): the half-maximal activity concentration (AC50) was 14.1 µM (active).

For `NC(=S)Nc1cc2ccccc2c2ccccc12`, the AC50 is 28.2 µM (active).

For `CC(=O)NCCNc1ncnc2ccc(-c3ccccc3Cl)cc12`, the AC50 was 15.8 µM (active).

Consider `CCOC(=O)c1ccc(OC(=O)CCCCCN=C(N)N)cc1`, for which the half-maximal activity concentration (AC50) was 0.316 µM (active).

Regarding `COc1cc(C(=O)N2CCN(C(=O)c3ccccc3)CC2)cc(OC)c1OC`, the AC50 result is “inactive”.

In the case of `CCC#CCOCC(=O)Nc1ccccc1`, the AC50 result is “inactive”.

Turning to `Cc1ccc(S(=O)(=O)ON=C2CCN(S(=O)(=O)c3ccccc3)CC2)cc1`, the AC50 result is “inactive”.

On to `Cc1cc(C(C)(C)C)cc(CNC2CCCCC2)c1O`, for which the AC50 is 0.501 µM (active).

Turning to `CCOC(=O)N1CCC(NC(=O)c2cc(S(=O)(=O)N3CCCC3)cn2C)CC1`, the AC50 result is “inactive”.

With `O=C(CCN1CCN(c2ccccc2F)CC1)Nc1ccccc1F`, the AC50 is 11.2 µM (active).

Turning to `O=C(Nc1ccccc1)N1CCC2(CC1)CCN(C(=O)c1ccco1)CC2`, the AC50 result is “inactive”.

As to `Fc1ccc2nc(Nc3nc4c(s3)CCCC4)sc2c1`, the AC50 entry was “inactive”.

On to `CC(=O)OC[C@@H]1O[C@@H](O/N=C2/C[C@@H](O)[C@@H](O)[C@@H]3[C@H]4C(=O)N(c5ccc(F)cc5F)C(=O)[C@@H]4CC[C@H]23)[C@H](OC(C)=O)[C@H](OC(C)=O)[C@@H]1OC(C)=O`, for which the AC50 was 3.16 µM (active).

For the compound `COCCNC(=O)c1cc(-c2cccc(OC)c2)on1`, the AC50 result is “inactive”.

Regarding `Cc1ccnc(NS(=O)(=O)c2ccc(NC(=O)C3CCCNC3=O)cc2)n1` (stereo not given), the AC50 result was “inactive”.

Regarding `Clc1ccccc1-c1nc(NCc2cccnc2)c2ccccc2n1`, the AC50 is 20 µM (active).

Turning to `CC(C)OCCCn1c(=S)[nH]c2ncccc2c1=O`, the AC50 entry was “inactive”.

For `N#Cc1c(NC(=O)C2CC(c3ccccc3Cl)=NO2)sc2c1CCC2` (stereo not given), the AC50 result was “inactive”.

Consider `O=C(O)[C@@H]1[C@@H](C(=O)Nc2ncccn2)[C@@H]2C=C[C@@H]1O2`, for which the activity, negative = inhibition is 15.2% [at 11.4 µM].
